Reference: PubChem BioAssay AID1259240 (Keith Lab, Institute of Cancer Science, University of …, 2017)
The source made the active and inactive calls. Cut-off read from the data, not from the text of the source: active = fold change mostly below about -2 (no sharp cut-off); inactive = mostly above about -1.8.

Assay: TERT promoter activity modulators, primary screen, cell-based, luciferase reporter, human (AID 1259240)
Details: A2780 TERT promoter luciferase reporter, 16 h; at 20 µM, fold versus average of vehicle-only wells

Question: Which fold change does the source give for `COCCn1c(C)cc(C(=O)CSc2nnc3c(C)cc4ccccc4n23)c1C` here?
Answer: Its fold change is 1.96 (inactive).

Question: For `CC(=O)c1ccc(N2CCN(C(=O)CCCc3nnc4n5nc(C)nc5c5ccccc5n34)CC2)cc1`, which fold change is on record?
Answer: The fold change was -1.6 (inactive).

Question: With `CCOC(=O)N1CCC(Nc2c(N3CCCCC3C)c(=O)c2=O)CC1` (stereo not given) as the compound, how does the fold change read?
Answer: Its fold change is 1.02 (inactive).

Question: For `Cc1c(C(=O)N2CC(C)CC(C)C2)sc2ncn(CC(=O)N3CCC(C)CC3)c(=O)c12` (stereo not given), which fold change is on record?
Answer: The fold change was -1.37 (inactive).

Question: With `CCOC(=O)C1CCN(c2c(NCCN(C)C)c(=O)c2=O)CC1` as the compound, how does the fold change read?
Answer: The fold change was 1.32 (inactive).

Question: For `C=CCNC(=O)CSc1nc(-c2cccs2)cc(C(F)(F)F)n1`, which fold change is on record?
Answer: The fold change was -1.55 (inactive).

Question: Which fold change does the source give for `CC(C)C(NS(=O)(=O)c1cccc2nsnc12)C(=O)NC1CCCCC1C` (stereo not given) here?
Answer: The fold change was -1.42 (inactive).

Question: Which fold change does the source give for `COc1ccccc1OCC(O)Cn1c(=N)n(CCN2CCOCC2)c2ccccc21` (stereo not given) here?
Answer: Its fold change is -1.29 (inactive).

Question: For `CCCCNC(=O)c1ccc(CNc2c(NC3CCCC3)c(=O)c2=O)cc1`, which fold change is on record?
Answer: Its fold change is 1.11 (inactive).

Question: With `O=C(CSc1ncnc2ccccc12)Nc1cccc(F)c1` as the compound, how does the fold change read?
Answer: Its fold change is 1.32 (inactive).

Question: Which fold change does the source give for `Cn1c(C(=O)NCCN2CCOCC2)cc2c(=O)[nH]c3ccccc3c21` here?
Answer: Its fold change is 1.17 (inactive).

Question: With `Cc1ccc(N2C(=O)c3n[nH]c(C)c3C2c2ccccc2F)cc1` (stereo not given) as the compound, how does the fold change read?
Answer: The fold change was 1.63 (inactive).

Question: With `O=S(=O)(c1cccc(-c2cn3ccccc3n2)c1)N1CCCCC1` as the compound, how does the fold change read?
Answer: The fold change was -1.03 (inactive).

Question: With `c1ccc2c(c1)nc(N1CCN(C3CCCCC3)CC1)c1nncn12` as the compound, how does the fold change read?
Answer: The fold change was 1.24 (inactive).

Question: Which fold change does the source give for `O=C(NCCc1c[nH]c2ccccc12)c1ccc(NC2=NC3CS(=O)(=O)CC3S2)cc1` (stereo not given) here?
Answer: Its fold change is -1.35 (inactive).

Question: Which fold change does the source give for `COc1ccc(CCn2c(=O)c3cccnc3n(CC#N)c2=O)cc1OC` here?
Answer: The fold change was 1.04 (inactive).

Question: Which fold change does the source give for `CCOC(=O)N1CCC(Nc2c(NC3CCCCC3C)c(=O)c2=O)CC1` (stereo not given) here?
Answer: The fold change was -1.05 (inactive).

Question: For `CC1CCN(C(=O)Cn2cc(/C=C3/C(=O)Nc4ccccc43)c3ccccc32)CC1`, which fold change is on record?
Answer: The fold change was 1.13 (inactive).

Question: For `Cc1ccc(NC(=O)CC2Sc3ccc(C(F)(F)F)cc3NC2=O)cc1C` (stereo not given), which fold change is on record?
Answer: The fold change was -1.24 (inactive).

Question: With `CCC(CC)COC(=O)C1=C(C)NC(=O)CC1c1ccccc1C` (stereo not given) as the compound, how does the fold change read?
Answer: Its fold change is 1.08 (inactive).

Question: Which fold change does the source give for `Cc1nc(SCC(=O)N2CCCC2)c2c(=O)n(C)c(=O)n(C)c2n1` here?
Answer: Its fold change is 1.5 (inactive).

Question: For `O=C(O)CN1C(=O)/C(=C/c2ccc(SCc3ccccc3)o2)SC1=S`, which fold change is on record?
Answer: The fold change was 1.04 (inactive).

Question: For `COc1ccc(/C=C/c2nc3scc(-c4cccs4)c3c(=O)o2)cc1`, which fold change is on record?
Answer: Its fold change is -1.6 (inactive).

Question: For `O=C(CCN1C(=O)c2ccccc2S1(=O)=O)Nc1cc(Cl)ccc1Cl`, which fold change is on record?
Answer: Its fold change is 1.22 (inactive).

Question: Which fold change does the source give for `CCc1nc(C)cn1S(=O)(=O)c1cc(C)c(OC)cc1C` here?
Answer: Its fold change is -1.15 (inactive).

Question: For `Cc1cc(NC(=O)c2cc3c(s2)-c2ccccc2S(=O)(=O)C3)no1`, which fold change is on record?
Answer: Its fold change is 1.14 (inactive).

Question: Which fold change does the source give for `CCOC(=O)Cn1c(=O)oc2cc(S(=O)(=O)Nc3ccc(F)cc3)ccc21` here?
Answer: The fold change was -1.03 (inactive).

Question: For `COc1cc2[nH]c(=O)n(CC3CCCO3)c(=O)c2cc1OC` (stereo not given), which fold change is on record?
Answer: The fold change was 1.01 (inactive).

Question: Which fold change does the source give for `O=C(CC1C(=O)N(c2cccc(Cl)c2)C(=O)N1Cc1cccs1)Nc1ccccc1` (stereo not given) here?
Answer: The fold change was 1.26 (inactive).

Question: Which fold change does the source give for `CCOC(=O)c1nnn(-c2nonc2N)c1CNc1ccc(F)cc1` here?
Answer: The fold change was 1.3 (inactive).

Question: For `CCC(C(=O)O)N1C(=O)/C(=C/c2ccc(OC)cc2)SC1=S` (stereo not given), which fold change is on record?
Answer: Its fold change is -2.97 (active).

Question: Which fold change does the source give for `CCOC(=O)C1=C(CS(=O)(=O)c2ccccc2)NC(=O)NC1c1ccccc1` (stereo not given) here?
Answer: Its fold change is 1.91 (inactive).

Question: With `CN(C1=NS(=O)(=O)c2cc([N+](=O)[O-])ccc21)c1ccccc1` as the compound, how does the fold change read?
Answer: Its fold change is -2.35 (active).

Question: For `COc1ccc(-c2cc(C(F)(F)F)nc(SCCC(=O)N3CCN4CCCC4C3)n2)cc1` (stereo not given), which fold change is on record?
Answer: Its fold change is -1.73 (inactive).

Question: Which fold change does the source give for `COCC(=O)N1N=C(c2ccc(NS(C)(=O)=O)cc2)CC1c1ccccc1` (stereo not given) here?
Answer: Its fold change is 1.13 (inactive).

Question: With `Cc1nc2c(-c3ccc(F)cc3)c(C)nn2c(C)c1CCC(=O)NCc1ccc2c(c1)OCO2` as the compound, how does the fold change read?
Answer: The fold change was 1.02 (inactive).

Question: Which fold change does the source give for `O=C(NCc1ccc(Cl)cc1)Nc1ccc2snnc2c1` here?
Answer: Its fold change is -1.36 (inactive).

Question: With `NC(=O)c1ccccc1NC(=O)c1cc(-c2ccc(Br)s2)nc2ccccc12` as the compound, how does the fold change read?
Answer: Its fold change is -2.57 (active).

Question: Which fold change does the source give for `CS(=O)(=O)Nc1ccc(C2=NN(S(C)(=O)=O)C(c3ccccc3)C2)cc1` (stereo not given) here?
Answer: The fold change was 1.5 (inactive).

Question: Which fold change does the source give for `Cc1noc(C(=O)Nc2sc3c(c2C#N)CCC3)c1Cl` here?
Answer: Its fold change is 1.31 (inactive).
